Source: PubChem (several laboratories)
A selection: hits, their analogues and other compounds. The true share with any hit is near 4%.
TROY NFkB inh = TROY signaling inhibition; Q293 LMP1-TROYcd NF-kB luciferase reporter, 4 h; 360,000 compounds, 0.98% hits; AID 1347056; inhibition, % at 10 µM;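 active means compounds whose plate-normalised and pattern-corrected inhibition of the luciferase reporter signal at the single screening dose is 50% or more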
Peg3 promoter = reduces Peg3 promoter-driven luciferase expression in HeLa | HeLa PEG-Prom luciferase reporter, luminescence, overnight | inhibition, % at 20 µM | 360,000 compounds, 1.7% hits | AID 588405;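 active means inhibition of at least 50% at 20 µM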
EBV LMP1 NFkB = reduces LMP1-driven NF-kappaB luciferase signal; LMP1-induced NF-kappaB luciferase reporter cells, luminescence; inhibition, % at 12.5 µM; 350,000 compounds, 0.69% hits; AID 504558; in the data active means inhibition above about 41%
TWEAK-Fn14 inh = inhibitors of TWEAK-Fn14 interaction signaling; 360,000 compounds, 2% hits; TWEAK-stimulated Fn14 reporter cells, luciferase luminescence, 8 h; inhibition, % at 10 µM; in the data active means inhibition above about 50%
HIF-2a block = blocks HIF-2a reporter activity; 786-0 RCC cells HIF-2a reporter, luciferase luminescence, overnight; inhibition, % at 18.8 µM; 360,000 compounds, 0.72% hits; AID 624352;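 active means inhibition of the luminescence signal of 40% or more relative to plate controls, in a single-dose primary screen at 18.75 µM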
TRPM1 prom inh = inhibitors of MITF-driven TRPM1 promoter in melanoma cells | SK-MEL-5 TRPM1 promoter luciferase, 24 h | inhibition, % at 12.5 µM | 330,000 compounds, 0.83% hits | AID 488899;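 active means mean inhibition across replicates of 60% or more, whatever share of single replicates reaches that level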
Hits are given with their value; 0 = inactive; - = no result shown.

SMILES	TROY NFkB inh	Peg3 promoter	EBV LMP1 NFkB	TWEAK-Fn14 inh	HIF-2a block	TRPM1 prom inh
CCN1CCN(Cc2ccc(NC(=O)c3ccc(C)c(NC(=O)c4cc(-c5ccc(Br)cc5)n[nH]4)c3)cc2C(F)(F)F)CC1	0	0	44.5	0	0	0
CCCCn1nnnc1C(c1ccccc1)N1CCN(c2cccc(C)c2C)CC1 (stereo not given)	0	-	-	0	0	-
O=[N+]([O-])c1ccc(NS(=O)(=O)c2ccc(Cl)c(Cl)c2)cc1	55	0	-	0	0	-
COc1ccc(/C=N/Nc2ncccc2[N+](=O)[O-])c(OC)c1	51.7	0	0	72.0	0	0
Cc1ccc(OCCNC(=O)C2CC(=O)N(Cc3ccccc3)C2)cc1 (stereo not given)	0	0	0	0	0	0
FC(F)(F)c1ccccc1-n1c(-c2cnccn2)n[nH]c1=S	65	0	0	84	0	0
Cc1ccc(S(=O)(=O)N2CCCC2)cc1C(=O)NCC(C)(C)N1CCOCC1	0	0	0	0	0	0
CCCCNS(=O)(=O)NC(=O)C1=C(N2CCCC2)COC1=O	0	0	0	0	0	-
O=C(COC(=O)c1ccc2[nH]c3c(c2c1)CCCC3)Nc1ccccc1Cl	0	0	0	0	0	0
CCNC(=O)c1cc2c(c(-c3cccc(-c4cc5ccccc5o4)c3)n1)[C@H](CCO)N(C(=O)NC(C)C)C2	0	-	-	53	0	-
CCN1C(=O)N2C[C@H]3CON(C)[C@H]3C[C@H]2c2ccccc21	0	0	-	0	0	-
